Experiment [1] is described as follows: Brca1-Bard1 BiLC signal decrease – luminescence, single concentration, counter-screen for Mdm2/MdmX interaction inhibitor project, confirmation (AID 504668). The note with it: Brca1/Bard1 bimolecular luciferase complementation counterscreen, at 8 µM, stronger effect = higher value.
The nature of experiment [2]: NFkB reporter suppression in cystic fibrosis bronchial cells – cell-based, uHTS hits, panel, cytotoxicity readout, dose response (AID 624344). The note with it: CF bronchial epithelial cells, PAF-induced NFkB reporter inhibition, with PAF, run 1; at 79 µM (top of the series) unless noted.
Experiment in experiment [3]: as above
The note with it: CF bronchial epithelial cells, PAF-induced NFkB reporter inhibition, with PAF, run 2; at 79 µM (top of the series) unless noted.

Experiment [4] addresses Tumor necrosis factor receptor superfamily member 10B (Homo sapiens) (UniProt O14763). As to the kind of experiment: viability loss of caspase-8 NB7 cells with TRAIL – with/without TRAIL, luminescence panel, confirmation (AID 651596; in the data active means activity above about 50%). The note with it: NB7 neuroblastoma + caspase-8, TRAIL sensitization, NB7 Caspase-8, with TRAIL, mean of runs, at 10 µM, stronger effect = higher value.

Experiment in experiment [5]: as above
The note with it: NB7 neuroblastoma + caspase-8, without TRAIL, NB7 Caspase-8, without TRAIL, mean of runs, at 10 µM.

Experiment [6] is described as follows: HIF-2a driven luciferase blockers, single dose – luminescence, 786-0 RCC cells, confirmation (AID 651580;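 active means mean inhibition across four replicates of at least 40 percent at the single tested concentration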). The note with it: HIF-2a luciferase reporter luminescence, overnight, at 18.8 µM, stronger effect = higher value.
Experiment [7] can be described thus: HIF-1a luciferase reporter signal reduction – MiaPaCa-2 cells, single concentration, counter-screen for HIF-2a inhibitor project, confirmation (AID 651589;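 active means mean inhibition of the reporter signal across four replicates at the single tested dose of 50% or more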). The note with it: MiaPaCa-2 HIF-1a luciferase reporter, desferoxamine, overnight; at 18.8 µM; stronger effect = higher value.

Molecules are shown by their SMILES. The list shows a part of the results. Active and inactive are the calls of the source. Unless noted, how the calls were made is not given here.

Tumor necrosis factor receptor superfamily member 10B (Homo sapiens), sequence (O14763 whole entry, looked up): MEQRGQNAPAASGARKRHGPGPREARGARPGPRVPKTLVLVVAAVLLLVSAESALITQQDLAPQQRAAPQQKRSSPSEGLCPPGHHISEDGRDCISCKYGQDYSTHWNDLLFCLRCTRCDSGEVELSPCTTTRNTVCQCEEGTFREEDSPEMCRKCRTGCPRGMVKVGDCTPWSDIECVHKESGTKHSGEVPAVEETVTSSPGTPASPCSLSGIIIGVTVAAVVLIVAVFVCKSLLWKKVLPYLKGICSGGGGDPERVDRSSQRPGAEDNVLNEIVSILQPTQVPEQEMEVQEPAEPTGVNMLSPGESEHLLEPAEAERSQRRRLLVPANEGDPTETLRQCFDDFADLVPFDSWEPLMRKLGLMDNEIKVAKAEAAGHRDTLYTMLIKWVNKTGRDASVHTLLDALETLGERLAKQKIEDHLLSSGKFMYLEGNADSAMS

Consider `Cn1nnnc1Sc1ncnc2scc(-c3ccc[nH]3)c12`, for which the inhibition in experiment [1] was 29.2% (active); in experiment [2], 66.8%; in experiment [3] it was 61.6%.

Take `CCCN(CCC)c1ncnc2nc[nH]c12`: the inhibition in experiment [1] is 34.6% (active); in experiment [2], 109%; in experiment [3] it was 108%.

Take `COc1ccc2[nH]c3c(c2c1)CC(C)NC3=O` (centres undefined): the inhibition in experiment [1] is 33.6% (active); in experiment [2], 103%; in experiment [3] it was 112%.

Take `COc1cccc(-c2nnc3sc(C4CCCCC4)nn23)c1`: the inhibition in experiment [1] is 25% (active); in experiment [2], 111%; in experiment [3], 104%.

For the compound `CC(C)c1nc(NCCO)c(C#N)c2c1CCCC2`, the inhibition in experiment [1] was 35% (active); in experiment [2], 112%; in experiment [3], 103%.

For the compound `O=C(/C=C/c1cccc([N+](=O)[O-])c1)n1cnc2ccccc21`, the inhibition in experiment [1] was 24.6% (active); in experiment [2], 102%; in experiment [3], 111%.

As for `COC1(OC)C=CC(=O)C=C1NC(=O)c1ccccc1OC(C)=O`, the figures for the inhibition in experiment [1], in experiment [2] and in experiment [3] were 35.6% (active), 101% and 113%, respectively.

As for `Clc1cccc(Nc2ncnc3ccc(Br)cc23)c1`, the inhibition in experiment [1] is 35.6% (active); in experiment [2], 109%; in experiment [3], 104%.

Take `COc1ccc2cc(C(N)=O)c(=Nc3ccc(C)cc3)oc2c1`: the inhibition is 35.2% (active) in experiment [1], 87.6% in experiment [2] and 75.7% in experiment [3].

In the case of `CC(C)Nc1ncnc2ccc(Br)cc12`, the inhibition in experiment [1] was 24.8% (active); in experiment [2], 118%; in experiment [3] it was 104%.

Turning to `CC(C)CN=C(NS(=O)(=O)c1ccccc1)C(Cl)(Cl)Cl`, the inhibition in experiment [1] was 35.9% (active); in experiment [2], 102%; in experiment [3], 112%.

Consider `CCOc1cc(Br)c(Br)c(C=Nc2ccc(NC(C)=O)cc2)c1O`, for which the results for the inhibition in experiment [1], in experiment [2] and in experiment [3] were 33.1% (active), 105% and 115%, respectively.

With `COc1ccc(Cc2nnc(SCc3ccc([N+](=O)[O-])cc3)o2)cc1`, the inhibition in experiment [1] was 28.9% (active); in experiment [2], 113%; in experiment [3] it was 97.4%.

As for `Cc1cccc(Nc2ncnc3ccc(Br)cc23)c1`, the inhibition in experiment [1] was 25.6% (active); in experiment [2] it was 103%; in experiment [3], 110%.

Regarding `Cc1c(C=O)c(C=O)c(C)n1Cc1ccccc1`, the inhibition in experiment [1] is 30.8% (active); in experiment [2], 118%; in experiment [3] it was 103%.

As to `COc1ccc(-c2csc3ncnc(NCCO)c23)cc1`, the inhibition is 26.2% (active) in experiment [1], 104% in experiment [2] and 113% in experiment [3].

As to `Cc1[nH]nc2ncc(C(=O)c3ccccc3O)cc12`, the inhibition was 30.4% (active) in experiment [1], 109% in experiment [2] and 92.1% in experiment [3].

`COc1ccc(-c2cn[nH]c2-c2ccc(OC)cc2O)cc1`: the inhibition in experiment [1] is 32.5% (active); in experiment [2], 103%; in experiment [3], 112%.

Regarding `CCN1CCN(Cc2ccc(NC(=O)c3ccc(C)c(NC(=O)C(=O)c4c[nH]c5ccccc45)c3)cc2C(F)(F)F)CC1`, the inhibition in experiment [1] was 30.8% (active); in experiment [2], 103%; in experiment [3] it was 112%.

Regarding `Cc1cccc(CNc2ncnc3ccc(-c4ccoc4)cc23)c1`, the inhibition was 23.8% (active) in experiment [1], 114% in experiment [2] and 106% in experiment [3].

Regarding `COc1ccc(-c2cn[nH]c2-c2ccc(O)cc2O)cc1`, the inhibition is 25.3% (active) in experiment [1], 104% in experiment [2] and 112% in experiment [3].

For the compound `CCOc1ccc(-n2c(C)c(C(C)=O)c3cc(O)ccc32)cc1`, the inhibition in experiment [1] is 31.2% (active); in experiment [2] it was 90%; in experiment [3], 88.2%.

In the case of `Cc1[nH]nc2nc(SCC(=O)NCCC3=CCCCC3)n(-c3ccc(Br)cc3)c(=N)c12`, the inhibition in experiment [1] was 31.1% (active); in experiment [2] it was 100%; in experiment [3], 111%. In addition, the figures for the activity in experiment [4] and in experiment [5] were 58.5% and 88.4%, respectively.

As to `COc1ccc(-c2cncnc2-c2ccc(OC)cc2O)cc1`, the inhibition was 27.2% (active) in experiment [1], 101% in experiment [2] and 93.5% in experiment [3].

For `COC(=O)c1c(NC(=O)c2ccc(OC(C)C)cc2)sc2c1CC(C)(C)NC2(C)C`, the inhibition in experiment [1] is 23.6% (active). Further, the results for the activity in experiment [4] and in experiment [5] were 43.5% and 31.2%, respectively.

Take `CC(C)(C)c1ccc(C2CC2C(=O)N/N=C\c2ccc[nH]2)cc1` (centres undefined): the inhibition in experiment [1] is 30.5% (active). The activity in experiment [4] came to 79.5%; in experiment [5], 96.8%.

Consider `Cc1ccc(-c2nn(C(C)(C)C)c3ncnc(N)c23)cc1`, for which the inhibition in experiment [1] was 30.7% (active); in experiment [6], 70.1% (active); in experiment [7], 93.8% (active).

On to `CCCCCc1cc(=O)oc2c(C(CCN3CCCCC3)c3cc(OC)c(OC)c(OC)c3)c(OC)cc(OC)c12` (centres undefined), for which, in experiment [1], the inhibition was 26.6% (active). Besides, the activity came to 45.4% in experiment [4] and 36.5% in experiment [5].

With `CC(NC(=O)Nc1nnc(C(F)(F)F)s1)(C(F)(F)F)C(F)(F)F`, the inhibition in experiment [1] was 32.9% (active). Also, the activity in experiment [4] was found to be 43.9%; in experiment [5], 43.1%.

Take `Cn1c(=O)c(C(=O)Nc2ccccn2)c(O)c2ccccc21`: the inhibition in experiment [1] is 28.9% (active). In addition, the activity in experiment [4] was found to be 60.7%; in experiment [5], 58.8%.

As for `CC1CCc2c(sc3nc(C(C)(C)C)nc(N4CCN(C(=O)CCl)CC4)c23)C1` (centres undefined), the inhibition in experiment [1] was 34.8% (active). Moreover, the activity in experiment [4] was determined as 98.8%; in experiment [5], 99.2%.

Regarding `O=C(CSc1ccccn1)Nc1nonc1[N+](=O)[O-]`, the inhibition in experiment [1] is 29.3% (active). For the same compound, the activity in experiment [4] is 30.1%; in experiment [5] it was 58.2%.

With `CC(C)(C)c1ccc(C(=O)O/N=C(\N)c2ccccc2)cc1`, the inhibition in experiment [1] is 23.3% (active). Further, the activity in experiment [4] came out at 99.4%; in experiment [5], 99.6%.

With `N#CC1(NC(=O)Cn2ncc(Cl)c(Cl)c2=O)CCCCC1`, the inhibition in experiment [1] was 29.6% (active). The activity in experiment [4] was 98.5%; in experiment [5], 99.2%.

The values above are taken from PubChem BioAssay.
